Whole data set: some 16,000 sequences, median “rpm ratio (pull-down/input)” near 0.94, cut for the highest 2% near 1.7. The sample holds the highest values, similar sequences and a random draw of the others, so the mix is not that of the screen.

This experiment has as its target T1, MBP-FoxP1dN (Mus musculus, UniProt P58462 326-579).
T1 sequence: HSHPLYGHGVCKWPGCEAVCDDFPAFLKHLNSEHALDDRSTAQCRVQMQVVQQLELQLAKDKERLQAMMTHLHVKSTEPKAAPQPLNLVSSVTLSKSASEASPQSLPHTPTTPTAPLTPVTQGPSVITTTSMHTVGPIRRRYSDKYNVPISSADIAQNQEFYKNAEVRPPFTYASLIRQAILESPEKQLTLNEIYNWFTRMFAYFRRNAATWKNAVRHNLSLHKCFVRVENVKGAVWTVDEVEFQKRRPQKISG
Put plainly: PD-seq (MBP pull-down with sequencing); 20 mM Tris-HCl pH 7.5, 100 mM NaCl, 1.5 mM MgCl2, 0.4 uM protein, 0.1 uM dsDNA library, 30 min, room temperature, amylose pull-down; high values mean tight binding. The conditions noted are these: protein: recombinant; tags: His6-MBP; chain copies: 2; dsDNA, one strand shown. Summed up: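 His6-MBP-tagged mouse FoxP3 or FoxP1 fragment lacking the N-terminus, expressed in E. coli, was mixed at 0.4 µM with 0.1 µM Klenow-filled double-stranded degenerate DNA library. Incubation was 30 min at room temperature in Tris pH 7.5 buffer with NaCl and MgCl2. Complexes were caught on amylose resin and washed three times; DNA was released with proteinase K, PCR-barcoded and Illumina-sequenced. Binding is reads-per-million enrichment, pull-down over input, with replicates pooled.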
As for “GATGATTGTTCTCCCAGCTGATGAATTCTTTTATTCGAGTAAACAAATTTTCCTAATCTTTCTGTTCAAGCGCCATCTAC”, the binding signal was 1.13 RPM ratio (pull-down/input). As to “GATGATTGTTCTCCCAGCTGATGAATTTGAAATCTCGAGTAAACAAATTTTCCTAATCTTTCTGTTCAAGCGCCATCTAC”, the binding signal is 0.737 RPM ratio (pull-down/input). In the case of “GATGATTGTTCTCCCAGCTGATGAATTTTCTGGCTCGAGTAAACAAATTTTCCTAATCTTTCTGTTCAAGCGCCATCTAC”, the binding signal was 0.777 RPM ratio (pull-down/input). In the case of “GATGATTGTTCTCCCAGCTGATGAATTCTTCGTGTCGAGTAAACAAATTTTCCTAATCTTTCTGTTCAAGCGCCATCTAC” it was 0.867 RPM ratio (pull-down/input); in that of “GATGATTGTTCTCCCAGCTGATGAATTTTCTGTGTCGAGTAAACAAATTTTCCTAATCTTTCTGTTCAAGCGCCATCTAC”, 0.968 RPM ratio (pull-down/input). In the case of “GATGATTGTTCTCCCAGCTGATGAATTTGAATTATCGAGTAAACAAATTTTCCTAATCTTTCTGTTCAAGCGCCATCTAC” it was 0.969 RPM ratio (pull-down/input); in that of “GATGATTGTTCTCCCAGCTGATGAATTAGTTATATCGAGTAAACAAATTTTCCTAATCTTTCTGTTCAAGCGCCATCTAC”, 1.07 RPM ratio (pull-down/input).

Consider “GATGATTGTTCTCCCAGCTGATGAATTATTGTGTTCGAGTAAACAAATTTTCCTAATCTTTCTGTTCAAGCGCCATCTAC”, for which the binding signal was 2.1 RPM ratio (pull-down/input). Regarding “GATGATTGTTCTCCCAGCTGATGAATTCTAGTGGTCGAGTAAACAAATTTTCCTAATCTTTCTGTTCAAGCGCCATCTAC”, the binding signal is 0.86 RPM ratio (pull-down/input).

For “GATGATTGTTCTCCCAGCTGATGAATTTTGTGTTTCGAGTAAACAAATTTTCCTAATCTTTCTGTTCAAGCGCCATCTAC”, the binding signal was 1.58 RPM ratio (pull-down/input). Consider “GATGATTGTTCTCCCAGCTGATGAATTTCTACATTCGAGTAAACAAATTTTCCTAATCTTTCTGTTCAAGCGCCATCTAC”, for which the binding signal is 0.939 RPM ratio (pull-down/input). In the case of “GATGATTGTTCTCCCAGCTGATGAATTGTTAGTTTCGAGTAAACAAATTTTCCTAATCTTTCTGTTCAAGCGCCATCTAC” it was 1.7 RPM ratio (pull-down/input); in that of “GATGATTGTTCTCCCAGCTGATGAATTACAAATATCGAGTAAACAAATTTTCCTAATCTTTCTGTTCAAGCGCCATCTAC”, 2.21 RPM ratio (pull-down/input); in that of “GATGATTGTTCTCCCAGCTGATGAATTGGTCTGGTCGAGTAAACAAATTTTCCTAATCTTTCTGTTCAAGCGCCATCTAC”, 0.807 RPM ratio (pull-down/input). In the case of “GATGATTGTTCTCCCAGCTGATGAATTTTGTTTATCGAGTAAACAAATTTTCCTAATCTTTCTGTTCAAGCGCCATCTAC” it was 2.61 RPM ratio (pull-down/input).

In the case of “GATGATTGTTCTCCCAGCTGATGAATTTTATCTGTCGAGTAAACAAATTTTCCTAATCTTTCTGTTCAAGCGCCATCTAC”, the binding signal was 0.918 RPM ratio (pull-down/input).

As to “GATGATTGTTCTCCCAGCTGATGAATTGCAACCATCGAGTAAACAAATTTTCCTAATCTTTCTGTTCAAGCGCCATCTAC”, the binding signal is 1.45 RPM ratio (pull-down/input). On to “GATGATTGTTCTCCCAGCTGATGAATTTTGCTTTTCGAGTAAACAAATTTTCCTAATCTTTCTGTTCAAGCGCCATCTAC”, for which the binding signal is 1.49 RPM ratio (pull-down/input).

“GATGATTGTTCTCCCAGCTGATGAATTGCGCCCCTCGAGTAAACAAATTTTCCTAATCTTTCTGTTCAAGCGCCATCTAC”: the binding signal is 0.966 RPM ratio (pull-down/input). On to “GATGATTGTTCTCCCAGCTGATGAATTTTTGATATCGAGTAAACAAATTTTCCTAATCTTTCTGTTCAAGCGCCATCTAC”, for which the binding signal is 1.17 RPM ratio (pull-down/input).

With “GATGATTGTTCTCCCAGCTGATGAATTTTATGTGTCGAGTAAACAAATTTTCCTAATCTTTCTGTTCAAGCGCCATCTAC”, the binding signal is 1.13 RPM ratio (pull-down/input). Consider “GATGATTGTTCTCCCAGCTGATGAATTATAATTATCGAGTAAACAAATTTTCCTAATCTTTCTGTTCAAGCGCCATCTAC”, for which the binding signal was 1.37 RPM ratio (pull-down/input).

Turning to “GATGATTGTTCTCCCAGCTGATGAATTAACGAGCTCGAGTAAACAAATTTTCCTAATCTTTCTGTTCAAGCGCCATCTAC”, the binding signal was 0.81 RPM ratio (pull-down/input).

For “GATGATTGTTCTCCCAGCTGATGAATTTTTAGTATCGAGTAAACAAATTTTCCTAATCTTTCTGTTCAAGCGCCATCTAC”, the binding signal was 1.02 RPM ratio (pull-down/input). As for “GATGATTGTTCTCCCAGCTGATGAATTCACCCGGTCGAGTAAACAAATTTTCCTAATCTTTCTGTTCAAGCGCCATCTAC”, the binding signal was 0.783 RPM ratio (pull-down/input). In the case of “GATGATTGTTCTCCCAGCTGATGAATTGATATTGTCGAGTAAACAAATTTTCCTAATCTTTCTGTTCAAGCGCCATCTAC” it was 2.35 RPM ratio (pull-down/input). Consider “GATGATTGTTCTCCCAGCTGATGAATTGTCTTATTCGAGTAAACAAATTTTCCTAATCTTTCTGTTCAAGCGCCATCTAC”, for which the binding signal was 1.18 RPM ratio (pull-down/input). Consider “GATGATTGTTCTCCCAGCTGATGAATTTTTCTTGTCGAGTAAACAAATTTTCCTAATCTTTCTGTTCAAGCGCCATCTAC”, for which the binding signal was 1.1 RPM ratio (pull-down/input). In the case of “GATGATTGTTCTCCCAGCTGATGAATTTGGCTATTCGAGTAAACAAATTTTCCTAATCTTTCTGTTCAAGCGCCATCTAC” it was 0.942 RPM ratio (pull-down/input). “GATGATTGTTCTCCCAGCTGATGAATTTGTATTTTCGAGTAAACAAATTTTCCTAATCTTTCTGTTCAAGCGCCATCTAC”: the binding signal is 2.62 RPM ratio (pull-down/input). In the case of “GATGATTGTTCTCCCAGCTGATGAATTCTCCTTGTCGAGTAAACAAATTTTCCTAATCTTTCTGTTCAAGCGCCATCTAC” it was 0.774 RPM ratio (pull-down/input); in that of “GATGATTGTTCTCCCAGCTGATGAATTATTATTTTCGAGTAAACAAATTTTCCTAATCTTTCTGTTCAAGCGCCATCTAC”, 3.1 RPM ratio (pull-down/input); in that of “GATGATTGTTCTCCCAGCTGATGAATTATGTTCATCGAGTAAACAAATTTTCCTAATCTTTCTGTTCAAGCGCCATCTAC”, 1.04 RPM ratio (pull-down/input).

With “GATGATTGTTCTCCCAGCTGATGAATTTTATGAATCGAGTAAACAAATTTTCCTAATCTTTCTGTTCAAGCGCCATCTAC”, the binding signal was 0.942 RPM ratio (pull-down/input).

Take “GATGATTGTTCTCCCAGCTGATGAATTAGTCTGGTCGAGTAAACAAATTTTCCTAATCTTTCTGTTCAAGCGCCATCTAC”: the binding signal was 0.822 RPM ratio (pull-down/input).

On to “GATGATTGTTCTCCCAGCTGATGAATTGTGTAATTCGAGTAAACAAATTTTCCTAATCTTTCTGTTCAAGCGCCATCTAC”, for which the binding signal is 1.32 RPM ratio (pull-down/input). In the case of “GATGATTGTTCTCCCAGCTGATGAATTTACTTTATCGAGTAAACAAATTTTCCTAATCTTTCTGTTCAAGCGCCATCTAC” it was 1.46 RPM ratio (pull-down/input); in that of “GATGATTGTTCTCCCAGCTGATGAATTATTCGTTTCGAGTAAACAAATTTTCCTAATCTTTCTGTTCAAGCGCCATCTAC”, 1.01 RPM ratio (pull-down/input); in that of “GATGATTGTTCTCCCAGCTGATGAATTTACGTAATCGAGTAAACAAATTTTCCTAATCTTTCTGTTCAAGCGCCATCTAC”, 1.82 RPM ratio (pull-down/input).

Turning to “GATGATTGTTCTCCCAGCTGATGAATTGATGACTTCGAGTAAACAAATTTTCCTAATCTTTCTGTTCAAGCGCCATCTAC”, the binding signal was 0.994 RPM ratio (pull-down/input). In the case of “GATGATTGTTCTCCCAGCTGATGAATTTGCGGACTCGAGTAAACAAATTTTCCTAATCTTTCTGTTCAAGCGCCATCTAC” it was 0.882 RPM ratio (pull-down/input); in that of “GATGATTGTTCTCCCAGCTGATGAATTAATTATTTCGAGTAAACAAATTTTCCTAATCTTTCTGTTCAAGCGCCATCTAC”, 1.12 RPM ratio (pull-down/input); in that of “GATGATTGTTCTCCCAGCTGATGAATTATTGTGATCGAGTAAACAAATTTTCCTAATCTTTCTGTTCAAGCGCCATCTAC”, 1.76 RPM ratio (pull-down/input). In the case of “GATGATTGTTCTCCCAGCTGATGAATTGAATCTGTCGAGTAAACAAATTTTCCTAATCTTTCTGTTCAAGCGCCATCTAC” it was 0.897 RPM ratio (pull-down/input); in that of “GATGATTGTTCTCCCAGCTGATGAATTTTGCTTATCGAGTAAACAAATTTTCCTAATCTTTCTGTTCAAGCGCCATCTAC”, 2.09 RPM ratio (pull-down/input).

Consider “GATGATTGTTCTCCCAGCTGATGAATTGTTTGCTTCGAGTAAACAAATTTTCCTAATCTTTCTGTTCAAGCGCCATCTAC”, for which the binding signal is 2.2 RPM ratio (pull-down/input).

These data come from publication PMC12820563, “FoxP3 forms a head-to-head dimer in vivo and stabilizes its multimerization on adjacent microsatellites”.
